Source: PubChem BioAssay AID1745845 (National Center for Advancing Translational Sciences (NCATS), 2022)
Values joined by “and” are separate entries in the source; they are usually repeats but may differ in a detail not shown here. Equal values may be shown once. In all, about 360,000 compounds went through this assay and about 2,600 (0.72%) were called active. Not shown: some 5% with an inconclusive outcome. The full list was thinned out, with actives kept by preference. Unmarked numbers belong to inactive results. Calls come from the whole dose curve; as a rule, active = well fitted inhibition curve with a large enough effect; inconclusive = small, poorly fitted or top-dose-only effect; inactive = no such curve, though single readings can be large or run the other way.

experiment: Primary qHTS for Inhibitors of ATXN expression; conditions: HEK-293 ATXN2-luciferase reporter, luminescence, 24 h; series mostly up to 57 µM; activity change, negative = inhibition: at the top concentration; note: nearly all actives have a fitted effect of over 55% in size
Method in brief: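 qHTS (up to 57 uM final) was run with 24 h compound exposure of reporter cells at 37 °C. Each well was multiplexed: SteadyGlo luminescence measured ATXN2-luciferase expression after a fluorogenic Gly-Phe-AFC viability readout (25 uM final).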
% is set by controls: 0 for no effect and ±100 for the full control effect; potency is the fitted concentration of half-maximal effect.

SMILES	activity change, negative = inhibition	Potency
COCOCCn1cc(CN2CCS(=O)(=O)N(Cc3ccc(-c4ccc(OC)cc4)cc3)C(CC(C)C)C2=O)nn1 (centres undefined)		28.2 µM (active)
Cc1cc(Nc2cc(CN3CCOCC3)c3nc(C)c(Cc4ccc(Cl)cc4F)n3n2)n[nH]1		19.3 µM (active)
COc1cccc(CNCCc2c[nH]c3ccccc23)c1OCc1ccccc1F		20 µM (active)
COc1cccc(NC(=O)Cn2c(=O)cc(C)c3c(C)nn(-c4cccc(F)c4)c32)c1	10.1%	
COc1ccc(-c2nc3ccccc3o2)cc1NC(=O)c1cc([N+](=O)[O-])ccc1N1CCOCC1	14.3%	
CCC(=O)N1CCc2cc(S(=O)(=O)NC(CC(C)C)C(=O)NCCc3cccc(C)c3)ccc21 (centres undefined)	-19.1%	
CCCCCCCc1ccc(CCc2cccc(O)c2C(=O)O)cc1	3.74%	
CCOc1cccc2c1N[C@@H](c1ccc(C(=O)O)cc1)[C@H]1CC=C[C@@H]21	-5.41%	
Cc1oc2ccc(O)c(CN3CCC(C)CC3)c2c1C(=O)Nc1ccccc1	-22%	
Cc1oc2ccc(O)c(CN3CCOCC3)c2c1C(=O)Nc1cccc(Cl)c1C	-0.528%	
CCOC(=O)/C(=N\Nc1ccccc1[N+](=O)[O-])c1csc(Nc2ccccc2)n1	-8.65% [at 11.3 µM]	
Cc1nc2c(OCc3ccc(Cl)cc3Cl)cccn2c1N(C)CC1CC1	-0.165%	
COc1ccccc1NC(=O)C1=C(C)Nc2nc(SCC(=O)c3ccc(C)cc3)nn2C1c1ccccc1C (centres undefined)	6.42%	
COc1ccc(NC(=O)Nc2cccc(-c3noc(C)n3)c2)cc1	3.77%	
CC(C)(C)c1ccc(S(=O)(=O)Nc2ccc(O)c(Sc3nc4ccccc4s3)c2)cc1	-25.6%	
Cc1cc(C)cc(NC(=O)Cn2c(=O)c3ccccc3n3nncc23)c1	-8.67%	
Cc1cc2nc(NC(=O)c3ccc(S(=O)(=O)N4CCOCC4)cc3)sc2cc1C	0.447%	
CC(CN1CCCCC1)OC(=O)c1ccccc1Cl (centres undefined)	-8.37%	
O=C(NCc1ccccc1)C1CCN(S(=O)(=O)c2ccc3[nH]c(=O)ccc3c2)CC1	15.7%	
CO[C@]1(NC(=O)CSC(F)F)C(=O)N2C(C(=O)O)=C(CSc3nnnn3CCO)CO[C@H]21	1.55%	

SMILES	activity change, negative = inhibition	Potency
CC=CCC=CCCC(=O)[C@H]1O[C@@H]1C(N)=O	6.5%	
Oc1c(Cl)cc(Cl)c(Cl)c1Cc1c(O)c(Cl)cc(Cl)c1Cl		28.2 µM (active)
CC(=O)N1CCCc2cc(S(=O)(=O)CCC(=O)N3CCN(c4ccccc4)CC3)ccc21	-7.04%	
COc1cccc(CNCCSc2nnnn2C)c1OCc1ccccc1Cl	16.1%	
Clc1cccc(-n2ncc3c(NCCc4ccccc4)ncnc32)c1	8.97%	
O=C(Nc1nc2ccc([N+](=O)[O-])cc2s1)c1ccc(S(=O)(=O)N2CCCc3ccccc32)cc1		13.4 µM (active)
O=C(OCC(O)CO)c1ccccc1Nc1ccnc2c(C(F)(F)F)cccc12 (centres undefined)	-12.2%	
CC(=O)c1cccc(NC(=O)c2nc(-c3ccccc3)n(-c3cccc(C)c3)n2)c1	-32.6%	
C=CCN(CC=C)C(=O)CN1C(=O)c2ccccc2C1=O	4.2%	
Cc1cc(C)cc(NS(=O)(=O)c2cc3c(cc2C)NC(=O)CO3)c1	-22.7%	
CC(=O)c1cccc(-c2cnc3c(NC=O)cc(-c4ccc(N(C)C)cc4)cn23)c1	0%	
CCn1c(/C=C/c2ccc([N+](=O)[O-])o2)nc2ccccc2c1=O		8.91 µM (active)
COc1ccc(Cl)cc1N(CC(=O)N/N=C/c1ccc(OCC(N)=O)cc1)S(C)(=O)=O	0.328%	
COc1cccc(N2CCN(S(=O)(=O)c3ccc4c(c3)CCCN4C(C)=O)CC2)c1	-1.44%	
Cc1ccccc1-c1nc(SCC(=O)N(C)c2ccccc2)c2c(=O)n(C)c(=O)n(C)c2n1	6%	
COc1ccc(-c2cc(-c3ccccc3)nc3c2COc2ccc(Cl)cc2-3)cc1	0.0064%	
CCOCCCNC(=O)c1cn(CC)c2ccc(S(=O)(=O)N3CCc4ccccc4C3)cc2c1=O	-2.73%	
COc1ccccc1-n1nnnc1S(=O)(=O)Cc1ccc(Cl)cc1		14.1 µM (active)
COc1ccc(-c2cc(NC=O)c3ncc(-c4ccccc4)n3c2)cc1OC	-24.3%	
COc1ccc(NC(=O)Cn2c(=O)cc(C)c3c(C)nn(-c4cccc(Cl)c4C)c32)cc1OC	5.2%	

SMILES	activity change, negative = inhibition	Potency
Cc1cc(C)n(-c2nnc(N3CCN(c4ccccc4)CC3)nn2)n1	6.31%	
COc1c(C)cc(C(O)c2ncc(-c3cccc(C(F)(F)F)c3)[nH]2)cc1C (centres undefined)	-29.7%	
CO[C@@H]1[C@@H](O)[C@H](O)[C@@H](n2c3c(Cl)cccc3c3c4c(c5c6cccc(Cl)c6[nH]c5c32)C(=O)NC4=O)O[C@@H]1CO		0.273 µM (active)
C[C@@H]1C[C@@H]2O[C@H]2/C=C\C=C\C(=O)Cc2c(Cl)c(O)cc(O)c2C(=O)O1		4.74 µM (active)
COc1ccc(C2CC(c3ccccc3)=NN2C(=O)COC(=O)COc2ccccc2)cc1 (centres undefined)	11.8%	
O=C(NC(=O)c1ccccc1)Nc1ccccc1O	-7.29%	
COc1cccc(CNCc2c(C(=O)O)n(Cc3ccc(C)cc3)c3cc(C)ccc23)c1OC	5.45%	
CCCCC(=O)NC(c1ccc(OC)c(OC)c1)c1ccc2cccnc2c1O (centres undefined)		5.01 µM (active)
CCN(CC)CCN(C(=O)c1cccc([N+](=O)[O-])c1)c1nc2ccc(OC)cc2s1	3%	
O=C(Cc1ccc(Cl)cc1)c1ccccc1	45.8%	
CC(C)CC[n+]1ccn(C2=C([O-])c3ccccc3C(=O)/C2=N\S(=O)(=O)c2ccccc2)c1		31.6 µM (active)
Cc1cc(C)cc(Nc2ncnc3onc(-c4ccc(F)cc4)c23)c1	-1.61%	
O=C(/C=C/c1ccc([N+](=O)[O-])o1)NNC(=O)c1ccc(F)cc1		6.31 µM (active)
COc1ccc(CNC(=O)CSc2nc3ccccc3nc2Cc2ccccc2)cc1	6.56%	
COC(=O)c1c(NC(=O)C(C)Oc2ccc(Cl)c(C)c2)sc(C)c1C (centres undefined)	5.21%	
CC[C@H]1CN2CCc3cc(OC)c(OC)cc3[C@@H]2C[C@@H]1C[C@H]1NCCc2cc(OC)c(OC)cc21		1.41 µM (active) and 112 nM (active)
CC(C)(C)c1cc(C(=O)NN)n(Cc2ccc(Cl)cc2Cl)n1		12.6 µM (active)
CC(C)c1ccc(NC(=O)c2ccc(Cn3nc(N4CCN(c5ccccc5)CC4)ccc3=O)o2)cc1	0.267%	
CCCCN1C(=O)C(C)=C(C)C1OCCc1ccc(OC)c(OC)c1 (centres undefined)	-2.38%	
